# Results from PubChem BioAssay (NCATS).
# Records with an inconclusive call do not appear. A call without a number means that no potency is given here. Calls of active or inactive are those of the source. Unless noted, calls follow the shape of the dose curve; as a rule, active = well fitted curve in the direction sought with a large enough effect; inconclusive = small, poorly fitted or top-dose-only effect, or another doubt; inactive = no such curve, though single readings can be large; an effect the other way counts as inactive or inconclusive.
# How the values were obtained:
# [1] = qHTS to identify inhibitors of the type 1 interferon - major histocompatibility complex class I in skeletal muscle: primary screen against the NCATS Mechanism Interrogation Plate v5.0 (MIPE) Libary (AID 1347411); also: nearly all actives have a fitted effect of over 65% in size
# Procedure, shortened: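 Immortalized human myoblasts (C25cl48) with HiBit knocked into endogenous HLA-B*08:01 were stimulated with 4 ng/ml IFN-beta and given compounds in 11-point 1:3 titration from 46 uM. After 24 h at 37 C, lytic HiBiT luminescence was read.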
# [2] = target: Glutathione peroxidase 1 (Homo sapiens) (UniProt P07203); experiment: Primary qHTS Assay for Inhibitors of Recombinant Selenoprotein Glutathione Peroxidase 1 (GPX1) (AID 1845191); also: nearly all actives have a fitted effect of over 65% in size
# Chain of Glutathione peroxidase 1 (Homo sapiens) (P07203 whole entry, looked up): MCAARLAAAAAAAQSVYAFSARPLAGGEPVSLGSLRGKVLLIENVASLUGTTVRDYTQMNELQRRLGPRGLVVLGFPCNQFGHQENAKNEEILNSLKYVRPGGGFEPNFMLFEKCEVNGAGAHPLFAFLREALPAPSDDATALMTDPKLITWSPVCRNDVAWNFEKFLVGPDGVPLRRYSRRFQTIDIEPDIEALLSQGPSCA
# Procedure, shortened: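 GR-coupled assay: compounds preincubated 30 min at room temperature with GPX1, then reaction started with CHP; final 10 nM GPX1, 1 mM GSH, 0.5 mM CHP, 0.5 mM NADPH, 100 nM GR, 0.01% BSA, pH 7.5 Tris buffer. NADPH fluorescence (340/450 nm) read at 0 and 15 min.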
# [3] = target: Phospholipid hydroperoxide glutathione peroxidase GPX4 (Homo sapiens) (UniProt P36969); experiment: Primary qHTS Assay for Inhibitors of Recombinant Selenoprotein Glutathione Peroxidase 4 (GPX4) (AID 1845192); settings: outcome: dose series up to 50 µM unless noted; also: series mostly up to about 50 µM; nearly all actives have a fitted effect of over 65% in size
# Chain of Phospholipid hydroperoxide glutathione peroxidase GPX4 (Homo sapiens) (P36969 whole entry, looked up): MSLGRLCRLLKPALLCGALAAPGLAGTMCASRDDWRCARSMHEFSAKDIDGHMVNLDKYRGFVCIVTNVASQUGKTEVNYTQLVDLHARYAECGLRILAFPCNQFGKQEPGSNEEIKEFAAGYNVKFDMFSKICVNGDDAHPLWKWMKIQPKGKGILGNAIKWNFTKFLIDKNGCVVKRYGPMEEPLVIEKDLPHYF
# Procedure, shortened: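 GR-coupled assay: recombinant GPX4 preincubated 30 min with compound at room temperature; final 200 nM GPX4, 1 mM GSH, 0.5 mM cumene hydroperoxide, 0.5 mM NADPH, 100 nM GR, 0.01% BSA, pH 7.5 Tris. NADPH fluorescence (340/450 nm) read at 0 and 15 min.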
# [4] = qHTS drug screen for cell cycle checkpoint inhibitors in PARPi-resistant BRCA-mutant ovarian cancer cell lines. (AID 1963452; calls by dose curve; also: potency is read from the fitted curve at half-maximal effect); settings: PEO1/OlaR viability, CellTiter-Glo luminescence, 96 h; for Z-AUC: stronger effect = lower value
# Procedure, shortened: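 PEO1, PEO4 and PEO1/OlaR ovarian cancer cells, 600 per well, exposed 96 h at 37C to a dilution series. Viability read by CellTiter-Glo luminescence, normalized to DMSO and empty wells; activity summarized as Z-AUC.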
compound,measurement,setting,value
CNS(=O)(=O)Nc1nccc(Cc2c(C)c3ccc(Oc4ncccn4)cc3oc2=O)c1F,Potency,[1],inactive
same,Potency,[2],inactive
same,Potency,[3],inactive
same,Potency,[4],2.75 µM (active)
same,Z-AUC,[4]; measured here: PEO1 parental Z-AUC,-1.08
same,Z-AUC,[4]; measured here: PEO4 Z-AUC,-1.84
